Compounds without any hit were thinned out: in the full panel of roughly 83,000, 20% have a hit.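 For each line, cells grew in 96-well plates with the test compound present at a single concentration for 48 hours.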 Unmarked numbers belong to inactive results. The source made the active and inactive calls. How the source made its calls: active means growth percent below 10; inactive means the rest.
Tests used:
Assay in all cases: NCI-60 one-dose screen, 48 h (100 = growth as untreated, 0 = no growth, -100 = all killed)
[1] = system: NCI-H23 lung; details: 10 µM unless noted
[2] = system: 786-0 renal; details: 10 µM unless noted
[3] = system: DU-145 prostate; details: 10 µM unless noted
[4] = system: MDA-MB-231 breast; details: 10 µM unless noted
[5] = system: SF-268 CNS; details: 10 µM unless noted
[6] = system: SF-539 CNS; details: 10 µM unless noted
[7] = system: M14 melanoma; details: 10 µM unless noted
[8] = system: HCT-15 colon; details: 10 µM
[9] = system: UACC-62 melanoma; details: 10 µM unless noted
[10] = system: LOX IMVI melanoma; details: 10 µM unless noted
[11] = system: SK-MEL-28 melanoma; details: 10 µM unless noted
[12] = system: ACHN renal; details: 10 µM unless noted
[13] = system: OVCAR-5 ovarian; details: 10 µM unless noted
[14] = system: OVCAR-3 ovarian; details: 10 µM unless noted
[15] = system: NCI/ADR-RES ovarian; details: 10 µM unless noted
[16] = system: T-47D breast; details: 10 µM unless noted
[17] = system: MDA-MB-435 melanoma; details: 10 µM unless noted
[18] = system: SW-620 colon; details: 10 µM unless noted
[19] = system: MCF7 breast; details: 10 µM unless noted
[20] = system: KM12 colon; details: 10 µM unless noted

| Structure (SMILES) | growth [1] | growth [2] | growth [3] | growth [4] | growth [5] | growth [6] | growth [7] | growth [8] | growth [9] | growth [10] | growth [11] | growth [12] | growth [13] | growth [14] | growth [15] | growth [16] | growth [17] | growth [18] | growth [19] | growth [20] |
| --- | --- | --- | --- | --- | --- | --- | --- | --- | --- | --- | --- | --- | --- | --- | --- | --- | --- | --- | --- | --- |
| Cn1cnnc1[S-].[Au+].c1ccc([PH+](c2ccccc2)c2ccccc2)cc1 | 15.8% | 1.78% (active) | 33.6% | 30.3% | 12.5% | 15.4% | -11.9% (active) | -67.4% (active) | -15.1% (active) | -48.6% (active) | 10.5% | -42.3% (active) | 91.9% | -81.2% (active) | 69.5% | -16.6% (active) | 11.1% | -49.3% (active) | -56.5% (active) | 58.3% |
| CC(=O)O[C@@H]1C2=C(C)C3(CC3)[C@@](C)(O)C(=O)C2=C[C@@]1(C)CO | -33.2% (active) | 0.386% (active) | 5.53% (active) | -2.64% (active) | 6.35% (active) | -33.1% (active) | -48.6% (active) | 0.741% (active) | -69.8% (active) | -25.2% (active) | -28.8% (active) | -6.63% (active) | 4.7% (active) | -9.99% (active) | -5.59% (active) | 7.72% (active) | -85% (active) | 4.27% (active) | 1.42% (active) | 0.46% (active) |
| NCCc1cc(O)c(O)cc1O | 100% | 99.9% | 112% | 94.4% | 104% | – | 99.6% | 97.6% | – | 101% | 114% | 87.4% | – | 111% | 101% | 100% | 108% | 109% | 105% | 96.8% |
